Measurements from PubChem BioAssay (EPA / NIEHS).
Inconclusive results are not listed. Activity calls are given as the source filed them. The calls were made as follows: active = hit-call score of the fitted dose curve at least 0.9, where 1 is the maximum; inconclusive = response in the unintended direction; inactive = score below 0.9.

How the values were obtained:
[1] = biological target: human Rho Associated Coiled-coil Containing Protein Kinase 1 (ROCK1), ROCK1 (gene 6093) (UniProt Q13464); assay: NVS_ENZ_hROCK1: NovaScreen (NVS) Enzymatic Assay for human Rho Associated Coiled-coil Containing Protein Kinase 1 (ROCK1) (AID 2283214)
Outline: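 Cell-free recombinant human ROCK1 activity assay; fluorescent substrate and product separated by electrophoretic mobility shift, read 1 h after dosing. Screened in duplicate at 25 uM; loss of signal versus DMSO baseline scored as inhibition.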

[2] = biological target: Tyrosine-protein phosphatase non-receptor type 11 (Homo sapiens) (UniProt Q06124); assay: NVS_ENZ_hPTPN11: NovaScreen (NVS) Enzymatic Assay for human Protein Tyrosine Phosphatase Non-receptor Type 11 (PTPN11) (AID 2283202)
Outline: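 Recombinant human PTPN11 activity on a fluorescent substrate, with substrate/product separated by electrophoretic mobility shift; read 0.5 h after dosing, loss of signal vs DMSO. Duplicate 25 uM screen, then concentration-response up to 50 uM.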

[3] = biological target: Tyrosine-protein phosphatase non-receptor type 12 (Homo sapiens) (UniProt Q05209); assay: NVS_ENZ_hPTPN12: NovaScreen (NVS) Enzymatic Assay for human Protein Tyrosine Phosphatase Non-receptor Type 12 (PTPN12) (AID 2283204)
Tyrosine-protein phosphatase non-receptor type 12 (Homo sapiens), sequence (Q05209 whole entry, looked up): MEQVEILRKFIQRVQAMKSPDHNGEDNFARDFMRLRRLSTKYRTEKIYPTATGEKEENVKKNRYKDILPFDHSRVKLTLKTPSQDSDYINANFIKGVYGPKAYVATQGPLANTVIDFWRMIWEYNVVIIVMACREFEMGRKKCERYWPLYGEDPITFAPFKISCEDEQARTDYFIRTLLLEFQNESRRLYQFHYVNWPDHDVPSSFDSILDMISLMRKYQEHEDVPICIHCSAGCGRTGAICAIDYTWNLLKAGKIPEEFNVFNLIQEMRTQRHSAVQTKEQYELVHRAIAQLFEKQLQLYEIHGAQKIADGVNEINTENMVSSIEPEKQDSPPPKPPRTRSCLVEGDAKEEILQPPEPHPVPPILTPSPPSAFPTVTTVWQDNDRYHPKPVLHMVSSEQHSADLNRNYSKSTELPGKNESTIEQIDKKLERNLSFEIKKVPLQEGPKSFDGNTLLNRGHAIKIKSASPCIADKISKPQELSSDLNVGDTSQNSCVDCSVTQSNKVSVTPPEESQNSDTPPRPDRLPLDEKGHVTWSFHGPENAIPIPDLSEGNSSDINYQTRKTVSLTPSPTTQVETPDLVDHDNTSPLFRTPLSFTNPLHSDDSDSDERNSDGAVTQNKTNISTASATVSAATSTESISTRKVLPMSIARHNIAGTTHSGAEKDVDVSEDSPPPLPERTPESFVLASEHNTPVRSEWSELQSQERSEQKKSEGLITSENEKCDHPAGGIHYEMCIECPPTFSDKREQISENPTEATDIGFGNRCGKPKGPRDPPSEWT
Outline: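 Single-concentration duplicates (25 uM) preceded singleton concentration-response up to 50 uM for chemicals passing threshold. Cell-free recombinant PTPN12 activity was read 1.33 h after dosing via fluorescence after mobility-shift separation; loss of signal versus DMSO.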

[4] = biological target: Tyrosine-protein phosphatase non-receptor type 14 (Homo sapiens) (UniProt Q15678); assay: NVS_ENZ_hPTPN14: NovaScreen (NVS) Enzymatic Assay for human Protein Tyrosine Phosphatase Non-receptor Type 14 (PTPN14) (AID 2283206)
Tyrosine-protein phosphatase non-receptor type 14 (Homo sapiens), sequence (Q15678 whole entry, looked up): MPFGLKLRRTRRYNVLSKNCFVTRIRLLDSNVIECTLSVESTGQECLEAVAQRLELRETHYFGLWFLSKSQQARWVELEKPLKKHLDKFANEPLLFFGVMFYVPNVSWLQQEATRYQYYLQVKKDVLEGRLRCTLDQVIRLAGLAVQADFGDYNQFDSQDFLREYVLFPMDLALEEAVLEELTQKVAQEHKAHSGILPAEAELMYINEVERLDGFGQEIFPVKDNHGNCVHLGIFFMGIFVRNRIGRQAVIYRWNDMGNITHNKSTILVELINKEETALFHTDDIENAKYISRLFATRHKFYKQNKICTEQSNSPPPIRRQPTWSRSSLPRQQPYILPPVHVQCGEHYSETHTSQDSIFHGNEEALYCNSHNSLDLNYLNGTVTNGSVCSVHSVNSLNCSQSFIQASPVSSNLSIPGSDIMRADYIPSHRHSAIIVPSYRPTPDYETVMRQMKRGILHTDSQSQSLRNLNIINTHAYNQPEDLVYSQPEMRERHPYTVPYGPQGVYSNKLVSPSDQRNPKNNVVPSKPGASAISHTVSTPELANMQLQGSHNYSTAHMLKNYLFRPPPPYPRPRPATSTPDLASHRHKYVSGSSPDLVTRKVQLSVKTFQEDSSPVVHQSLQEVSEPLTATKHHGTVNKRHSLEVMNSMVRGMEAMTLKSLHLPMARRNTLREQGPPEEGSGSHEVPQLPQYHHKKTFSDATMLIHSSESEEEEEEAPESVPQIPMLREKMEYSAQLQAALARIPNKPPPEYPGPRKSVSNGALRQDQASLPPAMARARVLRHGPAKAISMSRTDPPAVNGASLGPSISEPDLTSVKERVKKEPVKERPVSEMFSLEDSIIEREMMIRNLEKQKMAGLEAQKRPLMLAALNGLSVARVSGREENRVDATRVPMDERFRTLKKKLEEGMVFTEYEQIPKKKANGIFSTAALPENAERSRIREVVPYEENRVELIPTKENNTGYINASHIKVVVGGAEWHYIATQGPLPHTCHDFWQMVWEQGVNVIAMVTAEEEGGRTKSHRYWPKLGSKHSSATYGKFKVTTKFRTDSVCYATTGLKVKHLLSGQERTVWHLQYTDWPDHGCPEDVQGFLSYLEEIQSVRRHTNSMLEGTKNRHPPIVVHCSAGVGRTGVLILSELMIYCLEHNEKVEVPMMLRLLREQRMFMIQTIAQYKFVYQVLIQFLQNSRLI
Outline: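 Cell-free recombinant human PTPN14 with fluorescent substrate, read 0.5 h after dosing by fluorescence and electrophoretic mobility shift separating substrate from product. Primary screen at 25 uM in duplicate; hits run to 50 uM maximum; loss of signal versus DMSO.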

[5] = biological target: human Protein Tyrosine Phosphatase Non-receptor Type 6 (PTPN6), PTPN6 (gene 5777) (UniProt P29350); assay: NVS_ENZ_hPTPN6: NovaScreen (NVS) Enzymatic Assay for human Protein Tyrosine Phosphatase Non-receptor Type 6 (PTPN6) (AID 2283210)
Outline: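 Cell-free assay with recombinant PTPN6 expressed in SF9 cells, fluorescent substrate, product separated from substrate by electrophoretic mobility shift; read 1.33 hours after dosing. Primary screen in duplicate at 25 uM, actives retested in concentration series; DMSO baseline.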

[6] = biological target: Tyrosine-protein phosphatase non-receptor type 13 (Homo sapiens) (UniProt Q12923); assay: NVS_ENZ_hPTPN13: NovaScreen (NVS) Enzymatic Assay for human Protein Tyrosine Phosphatase Non-receptor Type 13 (PTPN13) (AID 2283205)
Tyrosine-protein phosphatase non-receptor type 13 (Homo sapiens), sequence (Q12923 whole entry, looked up): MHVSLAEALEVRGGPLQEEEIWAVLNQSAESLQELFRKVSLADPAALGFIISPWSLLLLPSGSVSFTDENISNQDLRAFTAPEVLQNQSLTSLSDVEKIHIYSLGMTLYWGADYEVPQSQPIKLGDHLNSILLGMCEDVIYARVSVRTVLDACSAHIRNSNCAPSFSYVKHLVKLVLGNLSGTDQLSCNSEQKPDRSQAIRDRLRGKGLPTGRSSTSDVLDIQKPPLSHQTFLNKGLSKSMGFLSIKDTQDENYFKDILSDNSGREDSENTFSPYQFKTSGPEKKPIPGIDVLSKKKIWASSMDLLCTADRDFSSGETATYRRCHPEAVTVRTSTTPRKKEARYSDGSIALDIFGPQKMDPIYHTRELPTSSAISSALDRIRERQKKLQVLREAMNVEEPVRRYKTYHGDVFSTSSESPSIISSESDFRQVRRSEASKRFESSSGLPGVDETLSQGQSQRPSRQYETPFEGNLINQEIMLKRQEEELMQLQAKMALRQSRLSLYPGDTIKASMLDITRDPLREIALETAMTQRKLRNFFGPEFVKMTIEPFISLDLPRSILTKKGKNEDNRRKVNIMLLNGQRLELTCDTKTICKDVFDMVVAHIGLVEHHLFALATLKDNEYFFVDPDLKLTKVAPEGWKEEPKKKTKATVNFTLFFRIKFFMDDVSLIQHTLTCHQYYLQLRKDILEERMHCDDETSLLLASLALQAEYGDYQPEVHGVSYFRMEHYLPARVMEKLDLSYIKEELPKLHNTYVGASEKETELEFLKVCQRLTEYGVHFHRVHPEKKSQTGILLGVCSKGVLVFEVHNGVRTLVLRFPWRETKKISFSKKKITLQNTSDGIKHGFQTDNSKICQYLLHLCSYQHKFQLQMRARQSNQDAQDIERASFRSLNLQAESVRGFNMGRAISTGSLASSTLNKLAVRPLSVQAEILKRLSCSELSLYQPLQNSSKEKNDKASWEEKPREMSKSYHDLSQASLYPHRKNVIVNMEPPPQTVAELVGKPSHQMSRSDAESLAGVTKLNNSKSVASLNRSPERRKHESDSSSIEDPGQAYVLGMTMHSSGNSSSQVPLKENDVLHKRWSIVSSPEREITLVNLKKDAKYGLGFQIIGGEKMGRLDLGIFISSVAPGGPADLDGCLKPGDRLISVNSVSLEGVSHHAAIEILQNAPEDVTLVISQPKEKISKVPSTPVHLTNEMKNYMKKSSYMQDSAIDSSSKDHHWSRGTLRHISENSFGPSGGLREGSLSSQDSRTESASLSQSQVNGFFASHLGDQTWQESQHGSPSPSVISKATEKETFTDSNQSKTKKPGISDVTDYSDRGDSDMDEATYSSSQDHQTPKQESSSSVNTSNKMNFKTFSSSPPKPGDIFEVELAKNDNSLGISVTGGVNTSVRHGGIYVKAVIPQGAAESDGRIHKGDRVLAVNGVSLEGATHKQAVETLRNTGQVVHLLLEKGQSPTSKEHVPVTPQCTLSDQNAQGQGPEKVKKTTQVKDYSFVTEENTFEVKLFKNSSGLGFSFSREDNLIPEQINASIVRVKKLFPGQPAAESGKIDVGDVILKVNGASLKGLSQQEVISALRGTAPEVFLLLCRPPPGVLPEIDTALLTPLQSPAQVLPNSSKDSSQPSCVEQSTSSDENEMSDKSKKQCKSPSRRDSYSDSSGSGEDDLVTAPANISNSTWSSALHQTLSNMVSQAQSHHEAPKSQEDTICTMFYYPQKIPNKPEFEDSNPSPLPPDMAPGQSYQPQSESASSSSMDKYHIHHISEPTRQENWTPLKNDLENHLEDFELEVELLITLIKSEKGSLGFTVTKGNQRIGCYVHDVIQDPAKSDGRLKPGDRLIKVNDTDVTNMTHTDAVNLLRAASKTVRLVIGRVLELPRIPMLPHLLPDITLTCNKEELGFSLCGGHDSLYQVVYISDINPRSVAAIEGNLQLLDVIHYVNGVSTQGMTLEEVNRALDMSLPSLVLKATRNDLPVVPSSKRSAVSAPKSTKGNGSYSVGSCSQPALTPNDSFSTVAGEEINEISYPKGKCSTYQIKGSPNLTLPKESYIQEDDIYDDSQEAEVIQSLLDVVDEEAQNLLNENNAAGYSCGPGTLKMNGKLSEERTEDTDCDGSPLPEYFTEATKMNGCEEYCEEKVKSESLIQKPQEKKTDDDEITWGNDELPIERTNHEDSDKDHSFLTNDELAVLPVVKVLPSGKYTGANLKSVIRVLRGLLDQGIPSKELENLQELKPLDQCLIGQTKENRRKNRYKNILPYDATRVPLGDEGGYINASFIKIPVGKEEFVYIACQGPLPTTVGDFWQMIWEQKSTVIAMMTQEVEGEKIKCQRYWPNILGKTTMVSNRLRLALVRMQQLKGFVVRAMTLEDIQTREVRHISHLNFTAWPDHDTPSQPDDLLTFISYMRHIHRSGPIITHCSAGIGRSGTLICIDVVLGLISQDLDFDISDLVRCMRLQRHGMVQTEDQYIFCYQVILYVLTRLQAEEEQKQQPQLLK
Outline: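 Cell-free assay of recombinant human PTPN13 with a fluorescent substrate, product separated by electrophoretic mobility shift and read 0.5 h after dosing. Primary screen at 25 uM in duplicate, then concentration-response up to 50 uM. Loss of signal fitted against DMSO.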

[7] = biological target: human Protein Tyrosine Phosphatase Non-receptor Type 9 (PTPN9), PTPN9 (gene 5780) (UniProt P43378); assay: NVS_ENZ_hPTPN9: NovaScreen (NVS) Enzymatic Assay for human Protein Tyrosine Phosphatase Non-receptor Type 9 (PTPN9) (AID 2283209)
human Protein Tyrosine Phosphatase Non-receptor Type 9 (PTPN9), PTPN9 (gene 5780), sequence (P43378 whole entry, looked up): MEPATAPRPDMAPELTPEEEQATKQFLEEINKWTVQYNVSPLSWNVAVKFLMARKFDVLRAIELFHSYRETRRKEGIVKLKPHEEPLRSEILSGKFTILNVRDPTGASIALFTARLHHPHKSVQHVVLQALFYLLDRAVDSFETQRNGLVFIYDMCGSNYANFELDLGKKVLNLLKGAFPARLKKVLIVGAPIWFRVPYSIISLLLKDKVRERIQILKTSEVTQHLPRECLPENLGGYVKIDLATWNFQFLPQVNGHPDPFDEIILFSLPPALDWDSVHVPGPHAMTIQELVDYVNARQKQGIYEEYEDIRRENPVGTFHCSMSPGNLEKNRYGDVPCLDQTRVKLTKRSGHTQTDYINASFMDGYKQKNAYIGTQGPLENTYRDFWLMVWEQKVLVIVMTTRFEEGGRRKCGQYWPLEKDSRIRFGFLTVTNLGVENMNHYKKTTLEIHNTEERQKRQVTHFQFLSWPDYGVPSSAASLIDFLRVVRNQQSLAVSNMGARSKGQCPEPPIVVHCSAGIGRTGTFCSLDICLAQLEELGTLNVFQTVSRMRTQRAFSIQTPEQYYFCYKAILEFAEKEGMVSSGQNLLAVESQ
Outline: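 Sf9-expressed enzyme in a cell-free assay, fluorescence read 1.33 h after dosing with mobility-shift separation of substrate and product. Tested at 25 uM in duplicate, then up to 50 uM; signal loss versus DMSO.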

[8] = biological target: human Protein Tyrosine Phosphatase Non-receptor Type 4 (PTPN4), PTPN4 (gene 5775) (UniProt P29074); assay: NVS_ENZ_hPTPN4: NovaScreen (NVS) Enzymatic Assay for human Protein Tyrosine Phosphatase Non-receptor Type 4 (PTPN4) (AID 2283208)
Outline: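 Cell-free assay of PTPN4 expressed in Sf9 cells, using a fluorescent substrate with product separated by mobility shift; read 1.33 h after dosing. Single-point screen at 25 uM, then concentration-response up to 50 uM. Loss of signal relative to DMSO.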

[9] = biological target: human Protein Tyrosine Phosphatase Receptor Type F (PTPRF), PTPRF (gene 5792) (UniProt P10586); assay: NVS_ENZ_hPTPRF: NovaScreen (NVS) Enzymatic Assay for human Protein Tyrosine Phosphatase Receptor Type F (PTPRF) (AID 2283213)
Experimental: NVS_ENZ_hPTPRF is a biochemical, single-readout assay that uses extracted gene-proteins in a cell-free assay. Measurements were taken 1 hour after chemical dosing in a 384-well plate.NVS_ENZ_hPTPRF is one of one assay component(s) measured or calculated from the NVS_ENZ_hPTPRF assay. It is designed to make measurements of enzyme activity, a form of enzyme reporter, as detected with fluorescence intensity signals by Fluorescence and electrophoretic mobility shift technology.Data from the assay component NVS_ENZ_hPTPRF was analyzed into 1 assay endpoint. This assay endpoint, NVS_ENZ_hPTPRF, was analyzed in the positive analysis fitting direction relative to DMSO as the negative control and baseline of activity. Using a type of enzyme reporter, loss-of-signal activity can be used to understand changes in the enzymatic activity as they relate to the gene PTPRF. Furthermore, this assay endpoint can be referred to as a primary readout, because this assay has produced multiple assay endpoints where this one serves a enzymatic activity function. To generalize the intended target to other relatable targets, this assay endpoint is annotated to the phosphatase intended target family, where the subfamily is receptor tyrosine phosphatase.
Binding assays used specific radioligands (tritiated, iodinated) with non-radioactive competitive displacement ligands in agonist or antagonist protocols (as indicated) and various reference compounds and inhibitors to titrate specific binding to receptors and transporters. Most enzyme assays (CYPs, kinases, phosphatases, proteases, HDACs) used recombinant protein and specific substrates (fluorescence mostly, some colorimetric and radioactive) and inhibitors, followed by a biochemical separation of substrate and product. All assays for the biochemical HTS were initially run in duplicate at a single concentration (10 uM for CYP450 assays and 25 uM for all others). […]

[10] = biological target: human Protein Tyrosine Phosphatase Receptor Type B (PTPRB), PTPRB (gene 5787) (UniProt P23467); assay: NVS_ENZ_hPTPRB: NovaScreen (NVS) Enzymatic Assay for human Protein Tyrosine Phosphatase Receptor Type B (PTPRB) (AID 2283211)
Outline: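 Recombinant human PTPRB with a fluorescent substrate, product separated by electrophoretic mobility shift; read 1 h after dosing. Primary screen in duplicate at 25 uM; actives then retested in concentration series; loss of signal versus DMSO.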

Cc1cccc([N+](=O)[O-])c1C
outcome [1]: inactive

NCCO
outcome [2]: inactive
outcome [3]: inactive
outcome [4]: inactive

Cc1ccc(C)c(C)c1
outcome [5]: inactive

Cc1ccc(C)c(O)c1C
outcome [1]: inactive

CCCc1cc(=O)[nH]c(=S)[nH]1
outcome [6]: inactive

O=C(O)CCCCC(=O)O
outcome [7]: inactive

O=C(OCCCCCOC(=O)c1ccccc1)c1ccccc1
outcome [8]: inactive
outcome [7]: inactive
outcome [9]: inactive

CC(C)c1ccc(C(=O)N=C(N)N)cc1S(C)(=O)=O
outcome [9]: inactive

Nc1ccccc1N
AC50 [7]: 9.86 µM (active)

CC(=O)OC/C=C(\C)CCC=C(C)C
outcome [4]: inactive

Nc1ccc2c(c1)C(=O)c1ccccc1C2=O
outcome [8]: inactive

CCc1c(C(=O)NN2CCCCC2)nn(-c2ccc(Cl)cc2Cl)c1-c1ccc(Br)cc1
outcome [2]: inactive
outcome [3]: inactive
AC50 [6]: 0.0976 µM (active)
outcome [7]: inactive
outcome [5]: inactive
outcome [9]: inactive

CC(=O)OCCOCCOCCOC(C)=O
outcome [1]: inactive

C[C@]12C=CC(=O)C=C1CC[C@@H]1[C@@H]2C(=O)C[C@@]2(C)[C@H]1CC[C@]2(O)C(=O)CO
outcome [5]: inactive

Cc1nc(C)nc(N2C[C@@H](C)N(c3ccnc([C@@H](C)O)n3)[C@@H](C)C2)n1
outcome [1]: inactive

O=[N+]([O-])C(CO)(CO)CO
AC50 [7]: 38.4 µM (active)
outcome [5]: inactive

FC(F)(F)C(F)(F)C(F)(F)C(F)(F)C(F)(F)C(F)(F)CCI
outcome [3]: inactive
outcome [8]: inactive
outcome [10]: inactive

COc1cc(-c2nc(NC(=O)c3cc4cc(C)cc(C)c4n3CC(=O)O)sc2CCC2CCCCC2)c(OC)cc1Cl
AC50 [6]: 6.01 µM (active)

CC1(C)CC(N=C=O)CC(C)(CN=C=O)C1 (stereo not drawn)
AC50 [6]: 6.77 µM (active)

Cc1nc(-c2ccc3c(c2)CCN(CCC2CCC(NC(=O)/C=C/c4ccc(F)cc4)CC2)CC3)no1 (stereo not drawn)
outcome [3]: inactive

CCOC(=O)C(C)(C)Oc1ccc(Cl)cc1
outcome [2]: inactive
outcome [3]: inactive
outcome [6]: inactive
outcome [7]: inactive

CCCCCCCCCCC
outcome [7]: inactive

NS(=O)(=O)c1cc2c(cc1Cl)NCNS2(=O)=O
outcome [7]: inactive

COc1ccc(C)cc1N
outcome [5]: inactive

O=C(O)Cc1ccccc1Nc1c(Cl)cccc1Cl
outcome [5]: inactive

Oc1ccc2ccccc2c1N=Nc1ccccc1
AC50 [7]: 25 µM (active)
outcome [5]: inactive

C1CCC(SSC2CCCCC2)CC1
outcome [4]: inactive

CCCCCCCCCCCCCCCCCC(=O)O
outcome [1]: inactive

Cc1ccc2ncccc2c1
outcome [2]: inactive
outcome [8]: inactive
outcome [7]: inactive
outcome [5]: inactive
